# In PubChem BioAssay:
# Target: E3 ubiquitin-protein ligase XIAP (Homo sapiens) (UniProt P98170)
# Test: XIAP binders, primary screen, biophysical, small-molecule microarray, fluorescence 635 nm (AID 1181);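 further: score merges 667 nm emission and signal to noise over triplicate slides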
# Conditions: small-molecule microarray binding, higher = more signal
# Chain of E3 ubiquitin-protein ligase XIAP (Homo sapiens) (P98170 whole entry, looked up): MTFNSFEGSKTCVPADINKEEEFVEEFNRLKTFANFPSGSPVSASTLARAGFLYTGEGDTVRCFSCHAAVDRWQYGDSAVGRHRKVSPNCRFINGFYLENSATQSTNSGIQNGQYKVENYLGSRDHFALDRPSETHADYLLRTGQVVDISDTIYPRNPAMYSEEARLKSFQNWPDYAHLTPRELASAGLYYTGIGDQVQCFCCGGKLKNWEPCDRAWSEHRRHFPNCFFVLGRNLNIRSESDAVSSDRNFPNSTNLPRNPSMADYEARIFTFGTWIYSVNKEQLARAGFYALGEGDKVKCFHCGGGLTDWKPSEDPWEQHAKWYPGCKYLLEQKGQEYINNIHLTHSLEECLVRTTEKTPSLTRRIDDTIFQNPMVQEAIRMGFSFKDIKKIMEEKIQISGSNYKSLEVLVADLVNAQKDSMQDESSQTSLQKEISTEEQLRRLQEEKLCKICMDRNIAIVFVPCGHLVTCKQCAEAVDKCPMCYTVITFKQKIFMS
row,SMILES,composite z-score
1,NC(=O)[C@@]1(Cc2ccccc2)COC(c2ccc(OCCCO)cc2)=N1,-0.0559
2,CCOC(=O)C[C@H]1[C@H](OC(=O)c2ccc(C(=O)c3ccccc3)cc2)[C@@H](NC(=O)c2ccc3ccccc3n2)c2cc(OCCCO)ccc2N1C(=O)Cc1ccc(OC)cc1,-0.0961
3,COC(=O)[C@@H]1N=C(c2ccc(OCCCO)cc2)O[C@@H]1c1ccccc1,0.761
4,CCOc1cc(C(O)C2C=CC3C(=O)NC(=O)C3N2Nc2ccc(Cl)cc2Cl)ccc1O (stereo not drawn),0.659
5,CCOC(=O)C=Cc1cccc(C)c1O,0.0533
6,COC(=O)[C@@]1(Cc2ccc(OC)cc2)[C@H]2c3cc(C(=O)N4CCCC4)n(CCO)c3C[C@H]2CN1C(=O)c1ccccc1,0.311
7,CC1=C2[C@@H](CCc3ccccc3)OB(O)C[C@@H]2[C@@H]2C(=O)N(Cc3ccccc3)C(=O)[C@@H]2C1,-0.193
8,C=CC[C@@H](OC(=O)Nc1ccc(SC)cc1)c1ccc(O)c(F)c1,-0.02
9,COCCCNC(=O)[C@@]1(CCC(=O)OC(C)(C)C)N=C(c2ccc(OCCCO)cc2)O[C@H]1c1ccccc1N=[N+]=[N-],-0.0773
10,CCOC(=O)C[C@H]1[C@H](OC(=O)c2cc3ccccc3oc2=O)[C@@H](NC(=O)CC(C)C)c2cc(OCCCO)ccc2N1C(=O)c1ccc2ccccc2n1,-0.102
11,Cc1ccc(C(C)CC(O)C2C=CC3C(=O)N(c4ccccc4)C(=O)C3N2Nc2ccccc2)o1 (stereo not drawn),0.254
12,CN(C)c1ccc(C(O)C2C=CC3C(=O)NC(=O)C3N2Nc2ccccn2)cc1 (stereo not drawn),0.0726
13,CCCCN1CC=CC23O[C@@H]4/C=C\CCCOC(=O)C4[C@H]2C(=O)N(CCO)[C@@H]3C1=O (stereo partly drawn),0.0537
